Source: publication PMC4336329 (PLoS ONE, 2015)
Among all 310,000 compounds or so, about 14,000 (4.5%) showed an effect of 50% or more. Effects have a minus sign here. The full list was thinned out, with strong results kept by preference.
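Note: peak tail current of the secondary pulse compared with the same well before compound.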

The molecules below were run against human ether-à-go-go-related gene (hERG) potassium channel (human, UniProt Q12809) (assay: primary screen, population patch clamp on CHO cells stably expressing hERG; higher = less effect of the substance).
Sequence of human ether-à-go-go-related gene (hERG) potassium channel (Q12809 whole entry, looked up): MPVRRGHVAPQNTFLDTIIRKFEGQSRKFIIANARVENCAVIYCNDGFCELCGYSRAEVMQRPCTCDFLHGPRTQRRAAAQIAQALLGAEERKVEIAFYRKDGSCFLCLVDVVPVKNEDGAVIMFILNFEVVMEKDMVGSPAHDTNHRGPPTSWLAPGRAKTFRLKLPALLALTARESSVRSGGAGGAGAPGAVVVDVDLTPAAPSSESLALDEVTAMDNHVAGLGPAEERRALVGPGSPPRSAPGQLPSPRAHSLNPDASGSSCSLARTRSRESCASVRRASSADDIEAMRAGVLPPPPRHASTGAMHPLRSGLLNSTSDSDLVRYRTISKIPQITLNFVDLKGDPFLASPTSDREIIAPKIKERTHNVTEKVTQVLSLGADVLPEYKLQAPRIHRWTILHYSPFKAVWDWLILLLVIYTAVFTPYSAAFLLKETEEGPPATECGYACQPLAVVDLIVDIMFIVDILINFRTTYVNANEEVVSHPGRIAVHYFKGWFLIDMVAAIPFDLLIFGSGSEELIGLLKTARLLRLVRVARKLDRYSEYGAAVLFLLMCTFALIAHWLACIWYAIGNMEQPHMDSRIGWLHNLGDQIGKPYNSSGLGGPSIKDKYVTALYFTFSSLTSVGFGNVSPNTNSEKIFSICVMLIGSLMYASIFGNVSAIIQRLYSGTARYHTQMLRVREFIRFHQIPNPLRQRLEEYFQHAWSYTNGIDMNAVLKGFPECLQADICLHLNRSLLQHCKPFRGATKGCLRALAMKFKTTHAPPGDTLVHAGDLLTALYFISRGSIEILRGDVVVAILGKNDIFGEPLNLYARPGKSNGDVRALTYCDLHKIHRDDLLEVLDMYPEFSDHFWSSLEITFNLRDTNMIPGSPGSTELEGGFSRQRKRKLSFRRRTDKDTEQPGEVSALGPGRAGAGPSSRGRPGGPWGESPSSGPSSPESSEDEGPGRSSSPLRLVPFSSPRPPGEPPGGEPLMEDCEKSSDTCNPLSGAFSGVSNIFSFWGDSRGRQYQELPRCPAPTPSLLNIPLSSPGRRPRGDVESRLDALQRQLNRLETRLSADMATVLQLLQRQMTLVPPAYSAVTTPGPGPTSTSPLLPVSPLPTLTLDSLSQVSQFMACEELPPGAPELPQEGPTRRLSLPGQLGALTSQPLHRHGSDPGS
With `CCOc1ccc(OCCCC(=O)NCCc2ccc(OC)cc2)cc1` the “hERG current change (%, negative = inhibition) at 10uM” value was 25.8%.
`CCCCNC(=O)c1cn(CC)c2cc(N3CCN(C(=O)c4ccco4)CC3)c(F)cc2c1=O` was tested, and the “hERG current change (%, negative = inhibition) at 10uM” value was -33.8%.
With `CC(=O)n1cc(N(C(=O)CCl)c2ccccc2)c2ccccc21` the “hERG current change (%, negative = inhibition) at 10uM” value was 1.19%.
For `CCCN(C(=O)CSc1nnc(-c2ccoc2C)n1N)C1CCS(=O)(=O)C1` (stereo not shown), the “hERG current change (%, negative = inhibition) at 10uM” value was 5.3%.
In the case of `COc1ccc(Oc2nnnn2-c2ccccc2)cc1`, the “hERG current change (%, negative = inhibition) at 10uM” value is reported as -16.6%.
For `Cc1cc(=O)oc2c(C)c(OCC(=O)Nc3cccnc3)ccc12`, the “hERG current change (%, negative = inhibition) at 10uM” value was -25.3%.
For `C=CCC(=O)NC1CC(C)(C)Cc2c1cnn2-c1ccccc1C` (stereo not shown), the “hERG current change (%, negative = inhibition) at 10uM” value was 4.35%.
`Cc1cc(C(=O)NCC(=O)OCC(=O)Nc2ccc(OC(F)F)cc2)ccc1[N+](=O)[O-]` was tested, and the “hERG current change (%, negative = inhibition) at 10uM” value was -67.8%.
With `COc1ccc(-n2ccc(=O)c3c2CCCC3=O)cc1` the “hERG current change (%, negative = inhibition) at 10uM” value was 13.5%.
For `COc1cc2c(c(OC)c1OC)-c1c(cc(OC)c(OC)c1OC)C[C@](C)(O)[C@@H](C)C2`, the “hERG current change (%, negative = inhibition) at 10uM” value was -73.7%.
With `COc1cccc(CN2CCN(Cc3cc(OC)c(OC)c(OC)c3)CC2)c1OC.O=C(O)C(=O)O` the “hERG current change (%, negative = inhibition) at 10uM” value was -8.03%.
For `COc1ccccc1NC(=O)CN1CCC(C(=O)c2ccc(F)cc2)CC1`, the “hERG current change (%, negative = inhibition) at 10uM” value was -38.5%.
With `CCC(C(=O)OCC(=O)c1c(N)n(CC(C)C)c(=O)n(C)c1=O)c1ccccc1` (stereo not shown) the “hERG current change (%, negative = inhibition) at 10uM” value was -2.13%.
For `CC1CCCCN1S(=O)(=O)c1ccc(C(=O)Nc2nnc(-c3ccco3)o2)cc1` (stereo not shown), the “hERG current change (%, negative = inhibition) at 10uM” value was -2.35%.
For `O=C(c1cccc(C(F)(F)F)c1)N1CCC(O)(CS(=O)(=O)Cc2ccc(Cl)cc2)CC1`, the “hERG current change (%, negative = inhibition) at 10uM” value was 17.5%.
For `O=C(CSc1ncccn1)N1CCN(Cc2ccccc2)CC1`, the “hERG current change (%, negative = inhibition) at 10uM” value was 9.31%.
With `COc1ccccc1NC(=S)N(CCCN(C)C)Cc1cc2cc3c(cc2[nH]c1=O)OCO3` the “hERG current change (%, negative = inhibition) at 10uM” value was 33.3%.
With `COc1ccccc1NS(=O)(=O)c1cc(NC(=O)c2[nH]c(C)c(C(C)=O)c2C)ccc1N1CCOCC1` the “hERG current change (%, negative = inhibition) at 10uM” value was 0.128%.
With `O=C(NNS(=O)(=O)c1ccccc1)c1cc2cc3ccccc3nc2s1` the “hERG current change (%, negative = inhibition) at 10uM” value was -10.4%.
For `CCCCN(C)CCn1c(=S)[nH]c2cc(OCC)c(OCC)cc2c1=O`, the “hERG current change (%, negative = inhibition) at 10uM” value was -55.8%.
`CCOc1ccc(C(=O)N2CCC3(CC2)NCCc2[nH]cnc23)cc1` was tested, and the “hERG current change (%, negative = inhibition) at 10uM” value was -70.1%.
For `Cc1ccc(S(=O)(=O)NC2OC(=O)C(Cl)=C2Cl)cc1` (stereo not shown), the “hERG current change (%, negative = inhibition) at 10uM” value was -3.55%.
With `O=C(Nc1ccc(N2CCOCC2)nc1)c1ccc(Cl)cc1` the “hERG current change (%, negative = inhibition) at 10uM” value was -11.5%.
`N#Cc1ccc(S(=O)(=O)N2CCCN(c3ccc(C(F)(F)F)cn3)CC2)cc1` was tested, and the “hERG current change (%, negative = inhibition) at 10uM” value was -73.9%.
`Cc1ccc(NC(=S)N(CCCN2CCOCC2)Cc2cccnc2)cc1C` was tested, and the “hERG current change (%, negative = inhibition) at 10uM” value was 7.44%.
With `CNS(=O)(=O)c1cccc(C(=O)NCC2(N3CCOCC3)CCCCC2)c1` the “hERG current change (%, negative = inhibition) at 10uM” value was 9.92%.
In the case of `O=C(CN1C(=O)COc2ccccc21)c1cccc(Cl)c1`, the “hERG current change (%, negative = inhibition) at 10uM” value is reported as -14.4%.
In the case of `Cc1csc(CN(C)C(=O)C2CCC(=O)N(CCCc3ccccc3)C2)n1` (stereo not shown), the “hERG current change (%, negative = inhibition) at 10uM” value is reported as -5.37%.
With `Cc1ccc(C(=O)Nc2nnc(S(=O)(=O)N3CCC(C)CC3)s2)cc1` the “hERG current change (%, negative = inhibition) at 10uM” value was 21.8%.
For `Cc1cccc2cc(CN(CCCO)C(=O)Nc3ccccc3Cl)c(=O)[nH]c12`, the “hERG current change (%, negative = inhibition) at 10uM” value was 5.32%.
For `CCOC(=O)/C=C/[C@H]1CCc2cccc(Cl)c2O1`, the “hERG current change (%, negative = inhibition) at 10uM” value was 9.23%.
For `COc1ccc(C(=O)N2CCN(c3ccccn3)CC2)cc1`, the “hERG current change (%, negative = inhibition) at 10uM” value was 3.55%.
With `COc1ccc(S(=O)(=O)N2CCN(C(=O)c3c(C)nn(-c4ccccc4)c3Cl)CC2)cc1` the “hERG current change (%, negative = inhibition) at 10uM” value was -19.4%.
In the case of `CCOC(=O)/C(C#N)=C/c1ccc(N2CCN(C)CC2)cc1`, the “hERG current change (%, negative = inhibition) at 10uM” value is reported as -27.8%.
In the case of `O=C(CN1CCN(C(=O)c2cncn2-c2ccc(F)cc2)CC1)Nc1ccccc1C(F)(F)F`, the “hERG current change (%, negative = inhibition) at 10uM” value is reported as -70%.
In the case of `COc1ccc(-c2ccc(C#N)c(SCC(=O)Nc3sc4c(c3C#N)CCC4)n2)cc1OC`, the “hERG current change (%, negative = inhibition) at 10uM” value is reported as 10.3%.
For `CC(C)CCN1CCN(CC(c2ccccc2)c2ccccc2)CC1CCO` (stereo not shown), the “hERG current change (%, negative = inhibition) at 10uM” value was -82.3%.
In the case of `CCCCCn1c(CN2CCN(Cc3ccccc3)CC2)nc2c1c(=O)n(C)c(=O)n2C`, the “hERG current change (%, negative = inhibition) at 10uM” value is reported as -68%.
In the case of `CC(C)n1c(N2CCN(S(=O)(=O)c3cccc([N+](=O)[O-])c3)CC2)nc2ccccc21`, the “hERG current change (%, negative = inhibition) at 10uM” value is reported as -71%.
`C=CCN(c1ccccc1)S(=O)(=O)c1cc(C(=O)NC2=NCCS2)ccc1Cl` was tested, and the “hERG current change (%, negative = inhibition) at 10uM” value was 63.3%.
`CN(C)c1ccc(CN2CCCCCC2)cc1` was tested, and the “hERG current change (%, negative = inhibition) at 10uM” value was -6.11%.
For `O=C1COc2ccc(S(=O)(=O)NCCc3ccccc3)cc2N1`, the “hERG current change (%, negative = inhibition) at 10uM” value was 10.7%.
In the case of `O=S(=O)(c1ccccc1)N1CCC(O)(CN2CCN(c3ccccc3)CC2)CC1`, the “hERG current change (%, negative = inhibition) at 10uM” value is reported as 12.2%.
For `COC(CNC(=O)[C@H](CSCc1ccccc1)N1Cc2ccccc2C1=O)OC`, the “hERG current change (%, negative = inhibition) at 10uM” value was -3.49%.
With `CCC(CC)C(=O)Nc1cccc(C(=O)Nc2ccc(S(N)(=O)=O)cc2)c1` the “hERG current change (%, negative = inhibition) at 10uM” value was 10.8%.
In the case of `CC(OC(=O)c1nsc(Cl)c1Cl)C(=O)NCCc1ccccc1` (stereo not shown), the “hERG current change (%, negative = inhibition) at 10uM” value is reported as -65.4%.
For `Nc1c(C(=O)Nc2ccc(F)cc2)sc2nc(-c3ccco3)ccc12`, the “hERG current change (%, negative = inhibition) at 10uM” value was -9.67%.
With `O=[N+]([O-])c1cccc(-c2nnn(C34CC5CC(CC(C5)C3)C4)n2)c1` the “hERG current change (%, negative = inhibition) at 10uM” value was 5.85%.
`CCCCc1nnc(NC(=O)CCc2ccccc2)s1` was tested, and the “hERG current change (%, negative = inhibition) at 10uM” value was 19.3%.
